# Data from PubChem BioAssay AID493030 (The Scripps Research Institute Molecular Screening Center, 2011).
# The campaign covered roughly 2,300 compounds. About 1,500 (65%) were called active.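 How the source made its calls: active means mean inhibition over three repeats above a set limit taken from the earlier primary screen (cut at about 30% in these data); inactive means the rest.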 So high a share suggests a set chosen from earlier hits. Only a selection was taken, and actives are over-represented in it overall.
# Molecular target: Platelet-activating factor acetylhydrolase 2, cytoplasmic (Homo sapiens) (UniProt Q99487)
# Test: PAFAH2 enzyme inhibitors, confirmation, biochemical, fluorescence polarization, human (AID 493030);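 further: inhibitor blocks binding of rhodamine activity probe so polarization falls; 0% = enzyme with DMSO and 100% = wells lacking PAFAH2 protein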
# Settings: recombinant PAFAH2, FP-rhodamine activity probe, at 3.39 µM, hits give high values
row,Compound,inhibition
1,O=C(COC(=O)c1ccccc1)Nc1ccc(Cl)cc1C(=O)c1ccccc1,39.7% (active)
2,COc1cccc(N2C(=O)NC(=O)/C(=C\c3cn(C)c4ccccc34)C2=O)c1,36.5% (active)
3,Cc1cccc(N2C(=O)NC(=O)/C(=C\c3cnn(-c4ccccc4)c3)C2=O)c1,35.3% (active)
